According to PubChem BioAssay AID651658 (Broad Institute, 2012):
Hit rate of the full screen: of about 340,000 compounds, about 5,100 (1.5%) were called active. This excerpt belongs to a sample that is enriched for actives. A number with no mark means an inactive call.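 The calls were made as follows: active = mean Tm shift, scaled 0 neutral to 100 positive control, at about 1.3% or above, every replicate too (limit read from the data); inconclusive = no clear call, values can overlap the other calls; inactive = the rest.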

What follows are molecules tested against Fibroblast growth factor 22 (Homo sapiens) (UniProt Q9HCT0) (assay: FGF22 ligand-induced thermal stabilization – biophysical, thermal shift, single point, FGF22 synaptogenesis inhibitor project, primary screen (AID 651658)). Settings: recombinant FGF22 thermal shift, SYPRO orange fluorescence, at 9.99 µM, hits give high values.
Chain of Fibroblast growth factor 22 (Homo sapiens) (Q9HCT0 whole entry, looked up): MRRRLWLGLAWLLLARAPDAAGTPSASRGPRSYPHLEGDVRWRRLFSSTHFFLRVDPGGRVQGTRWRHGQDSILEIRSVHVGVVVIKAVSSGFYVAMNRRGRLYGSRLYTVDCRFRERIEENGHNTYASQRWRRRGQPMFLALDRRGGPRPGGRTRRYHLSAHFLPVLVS

Structure (SMILES) | activity (Tm shift, normalised)
CCN(CC)C(=O)[C@@H]1C=C2c3cccc4[nH]c(Br)c(c34)C[C@H]2N(C)C1 | 0.114%
O=C(c1ccccc1[N+](=O)[O-])N1CCC2(CC1)OCCO2 | -0.032%
C[C@]12CCC3C(CC[C@H]4[C@H](O)[C@H](O)CC[C@]34C)C1CCC2=O (stereo not given in full) | 42.7%
Cc1ccc(-c2cc(C(=O)N3CCC4(CC3)OCCO4)no2)cc1 | 43.1% (active)
COc1cccc(-c2ccc3n(c2=O)C[C@@H]2[C@@H](CO)[C@H](C(=O)O)[C@H]3N2C(=O)c2cnccn2)c1 | -0.051%
C/C=C/c1ccc(C2[C@@H]3CN(Cc4cncnc4)C[C@H]2N3)cc1 (stereo not given in full) | -0.323% [percent of sucrose octasulfate shift, DMSO zero]
CC=C(C)C(=O)OC1CCN2CC=C(COC(=O)C(O)(C(C)OC)C(C)(C)O)C12 (stereo not given) | 43.1% (active)
O=C(O)[C@H]1[C@H](CO)[C@H]2Cn3c(ccc(-c4ccccc4)c3=O)[C@@H]1N2S(=O)(=O)c1ccccc1F | 0.019%
COC(=O)[C@@H]1[C@@H](CO)[C@@H]2Cn3c(ccc(-c4ccc(F)cc4)c3=O)[C@H]1N2C(C)=O | -0.001%
O=C(c1ccccc1)C(O)(CN1CCCCC1)c1ccccc1 (stereo not given) | -0.158%
C/C=C/c1ccc(C2[C@@H]3CN(S(C)(=O)=O)C[C@H]2N3)cc1 (stereo not given in full) | 0.016% [percent of sucrose octasulfate shift, DMSO zero]
CC(CC(C#N)(c1ccccc1)c1ccccc1)N1CCCCC1 (stereo not given) | 43.4% (active)
COC(=O)[C@H]1[C@H](CO)[C@H]2Cn3c(ccc(-c4ccccc4F)c3=O)[C@@H]1N2C(=O)C1CCC1 | 0.081%
COC(=O)[C@@H]1[C@@H](CO)[C@@H]2Cn3c(ccc(C4=CCCCC4)c3=O)[C@H]1N2CC1CC1 | 0.126%
COC(=O)[C@H]1[C@H](CO)[C@H]2Cn3c(ccc(-c4cccc(F)c4)c3=O)[C@@H]1N2Cc1ccccc1 | -0.258%
COc1cccc(-c2ccc3n(c2=O)C[C@H]2[C@H](CO)[C@@H](C(=O)O)[C@@H]3N2C(=O)c2cnccn2)c1 | -0.009%
c1ccc(C(CN2CCCCC2)c2ccccc2)cc1 | -0.37%
O=C(Cc1ccccc1)N1CCCCN2[C@H](CO)[C@H](c3ccc(C#Cc4ccccc4)cc3)[C@H]2C1 | -0.682%
C[C@]12CCCCC1=CC(=O)C1C2CC[C@@]2(C)C1C[C@@H](F)[C@@H]2O (stereo not given in full) | 43.1% (active)
Cc1cccc(-n2c(C)nc3cc(C(=O)N4CCC5(CC4)OCCO5)ccc32)c1 | 0.173%
